From PubChem BioAssay
Some of the results follow. Active and inactive are the calls of the source.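 Rule for the calls, unless noted: active = GFP response above 150% of the DMSO level; inconclusive = fewer than 70 events counted for a yeast strain; inactive = the rest.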

Key:
[1] = hit retest on RPL19A-GFP reporter strain – cell-based, S. cerevisiae, flow cytometry, cherry picks, mother/daughter gates, confirmation (AID 2270;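 active = GFP response below 50% of the DMSO control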); conditions: 3 h, at 10 µM, stronger effect = lower value, 100 = same GFP as DMSO wells
[2] = yeast TOR pathway reporter LAP4-GFP change – cell-based, cherry picks, flow cytometry, mother/daughter gates, confirmation (AID 2271;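 active = GFP response above 150% of the DMSO control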;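 note: ratio of sample to DMSO plate mean so 100% equals DMSO level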); conditions: S. cerevisiae LAP4-GFP strain, 3 h, at 10 µM, stronger effect = higher value, 100 means same as DMSO control
[3] = TOR pathway reporter MEP2-GFP, retest of hits – S. cerevisiae, flow cytometry GFP, cherry picks, confirmation (AID 2272;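 active = GFP response above 150% of the DMSO control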;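 note: ratio of well signal to plate DMSO mean so 100% equals DMSO level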); conditions: S. cerevisiae MEP2-GFP strain, 3 h, at 10 µM, stronger effect = higher value
[4] = yeast AGP1-GFP fluorescence change, single-dose – cell-based, flow cytometry, S. cerevisiae, cherry picks, confirmation (AID 2273);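 note: median GFP channel fluorescence over the whole cell population gate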; conditions: S. cerevisiae AGP1-GFP strain, 3 h, at 10 µM
[5] = TOR pathway CIT2 reporter hit retest – S. cerevisiae, GFP fusion, cherry picks, mother/daughter gates, confirmation (AID 2274); conditions: S. cerevisiae CIT2-GFP strain, flow cytometry, 3 h, at 10 µM, stronger effect = higher value
[6] = green-channel fluorescence artefact in S. cerevisiae – s288c strain, artefact control for yeast TOR pathway GFP screen, dose response (AID 2757;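 active = fluorescence span over the dose series, or activity score, above about 33, limit read from the data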;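 note: thousands of bead-calibrated equivalent soluble fluorophore molecules from median cell fluorescence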); conditions: 520 nm autofluorescence, flow cytometry, 3 h, at 33 µM, stronger effect = higher value, zero means same as solvent-only cells
[7] = measured here: daughter cell gate
[8] = measured here: mother cell gate
[9] = measured here: daughter cell gate response
[10] = measured here: mother cell gate response

Row | Structure (SMILES) | GFP response vs DMSO [1] | GFP response vs DMSO [1, 7] | GFP response vs DMSO [1, 8] | GFP response relative to DMSO [2] | GFP response vs DMSO [3] | GFP response, % of DMSO [4] | GFP response, % of DMSO [5] | GFP response, % of DMSO [5, 7] | GFP response, % of DMSO [5, 8] | GFP response relative to DMSO [2, 9] | GFP response relative to DMSO [2, 10] | fluorescence change (kMESF span) [6]
1 | N#C/C(=C/c1ccc(N2CCOCC2)o1)c1ccc(Cl)cc1 | 96.8% (inactive) | 93.4% | 91.5% | 109% (inactive) | 104% (inactive) | 95.8% (inactive) | 104% (inactive) | 108% | 96.8% |  |  | 
2 | O=C(Nc1cccc(F)c1)c1ccccc1 | 99.4% (inactive) |  |  | 97% (inactive) | 103% (inactive) | 95.9% (inactive) | 98.8% (inactive) | 99.2% | 88.2% | 97.5% | 96.2% | 
3 | O=C1C=C(c2ccc(Cl)cc2)C(=O)N1Nc1ccccc1 | 61.9% (inactive) | 89.1% | 51.9% | 96.2% (inactive) | 113% (inactive) | 102% (inactive) | 66.5% (inactive) | 99.7% | 53.7% |  | 81.9% | 0.3 (inactive)
4 | CCC1CCCCN1S(=O)(=O)c1ccc(C(=O)Nc2nnc(-c3ccccc3Cl)o2)cc1 (stereo not drawn) | 97.6% (inactive) |  |  | 95.4% (inactive) | 102% (inactive) | 101% (inactive) | 98.3% (inactive) |  |  | 89.6% |  | 
5 | Cc1cccc(CS(=O)(=O)c2ncc(Cl)c(C(=O)Nc3nnc(C(C)C)s3)n2)c1 | 96.7% (inactive) |  |  | 106% (inactive) | 99.3% (inactive) | 102% (inactive) | 103% (inactive) | 99.3% | 104% | 108% | 105% | 
6 | CN(C)c1ccc(/C=C/c2ccc3ccccc3[n+]2C)cc1 | 95.3% (inactive) | 90% | 88.7% | 98.7% (inactive) | 107% (inactive) | 89.5% (inactive) | 107% (inactive) |  | 95.5% |  |  | 
7 | O=C(Nc1cc(F)c(Br)cc1F)c1ccc(Cl)cc1 | 99.3% (inactive) | 93.3% | 87.2% | 97.7% (inactive) | 106% (inactive) | 98.8% (inactive) | 103% (inactive) | 94% | 94.9% |  |  | 
8 | CCN(CC)c1ccc2cc(C(=O)O)c(=O)oc2c1 | 95.1% (inactive) | 89.9% | 94.2% | 126% (inactive) | 110% (inactive) | 105% (inactive) | 94.4% (inactive) |  |  |  |  | 
9 | CCCc1ccc(OCC(=O)NNC(=S)NC(=O)c2ccco2)cc1 | 111% (inactive) |  | 97.1% | 259% (active) | 139% (inactive) | 123% (inactive) | 112% (inactive) | 85.2% | 99.3% |  | 226% | 9.67 (inactive)
